Molecules are shown by their SMILES. Several values for one entry are separate records, joined by “and”; a condition that tells them apart may be missing. Identical values can stand only once. Records with an inconclusive call do not appear. Where a structure was tested more than once in an assay, its records may differ in their call. Activity calls are given as the source filed them. How the source made its calls: active means hit-call score of the fitted dose curve at least 0.9, where 1 is the maximum; inconclusive means response in the unintended direction; inactive means score below 0.9.

A short description of the experiment: TOX21_p53_BLA_p5_viability: Viability Assessment in the Tox21 HCT-116 p53 Agonism Beta-lactamase Assay, Phase 5 (AID 2283600). An excerpt: TOX21_p53_BLA_p5 is a cell-based, single-readout assay that uses HCT116, a human intestinal cell line, […] in a 1536-well plate.TOX21_p53_BLA_p5_viability is an assay readout measuring cellular ATP content and detected with CellTiter-Glo Luciferase-coupled ATP quantitation.TOX21_p53_BLA_p5_viability used a type of viability reporter where loss-of-signal activity can be used to understand changes in the cell viability. Furthermore, this assay endpoint can be referred to as a secondary readout, because this assay has produced multiple assay endpoints where this one serves a viability function. To generalize the intended target to other relatable targets, this assay endpoint is annotated to the cell cycle intended target family, where the subfamily is cytotoxicity.
Thawing Method: Place 14 mL of pre-warmed thaw medium into a 15 mL of conical tub. Remove the vial of cells to be thawed from liquid nitrogen and thaw rapidly by placing at 37C in a water bath with gentle agitation for 1-2 minutes. Decontaminate the vial by wiping with 70% ethanol before opening in a biological safety cabinet. Transfer the vial contents drop-wise into 14 mL of thaw medium in a sterile 15-mL conical tub. Centrifuge cells at 900 rpm for 4 minutes and resuspend in thaw medium. Transfer contents to the T75 tissue culture flask containing Thaw Medium and place flask in a humidified 37C/5% CO2 incubator. Switch to growth medium at first passage.Propagation Method: Aspirate medium, rinse once in DPBS, add 0.25% Trypsin/EDTA and swirl to coat the cell evenly. Add an equal volume of Growth Medium to inactivate Trypsin after 2-3 minutes incubation at 37C. Centrifuge cells at 900 rpm for 4 minutes and resuspend in growth medium. Cell should be passage or fed at least twice a week.Assay Protocol: Harvest cells from culture in growth medium and resuspend in assay medium. 2.2 Dispense 4000 cells/5 uL/well into 1536-well black/clear bottom plates using a Multidrop dispenser. After the cells were incubated at 37C for 5 hours, 23 nL of compounds dissolved in DMSO were transferred to the assay plate by a PinTool resulting in a 217-fold dilution. Incubate the plates for 16 hours at 37C, 5% CO2. Add 1 uL of 6X LiveBLAzer FRET B/G (CCF4-AM) Substrate Mixture to each well using a BioRAPTR dispenser and incubate the plates at room temperature for 2 hours. Measure fluorescence intensity at 460 and 530 nm emission and 405 nm excitation by an Envision detector. Data is expressed as the ratio of 460nm/530nm emissions. Add 4 uL of Cell-titer Glo to each well using BioRAPTR and incubate the plates at room temperature for […]. For cell viability readout that measures cytotoxicity, 4 ul/well of CellTiter-Glo reagent was added into the assay plates using a Flying Reagent Dispenser. After 30 min incubation at room temperature, the luminescence intensity in the plates was measured using a ViewLux plate reader.
`Cc1ccc(N)cc1O`: the molecule was classed as inactive. Turning to `O=C(OC[C@H]1O[C@@H](OC(=O)c2cc(O)c(O)c(OC(=O)c3cc(O)c(O)c(O)c3)c2)[C@H](OC(=O)c2cc(O)c(O)c(OC(=O)c3cc(O)c(O)c(O)c3)c2)[C@@H](OC(=O)c2cc(O)c(O)c(OC(=O)c3cc(O)c(O)c(O)c3)c2)[C@@H]1OC(=O)c1cc(O)c(O)c(OC(=O)c2cc(O)c(O)c(O)c2)c1)c1cc(O)c(O)c(OC(=O)c2cc(O)c(O)c(O)c2)c1`, the AC50 was 6.49 µM (active) and the outcome was inactive. For `CCCCCCc1ccc(O)cc1O`, in that order: 74.9 µM (active) and “inactive”. Regarding `COc1ccc2sc(C(=O)Nc3nnn[nH]3)c(OC(C)C)c2c1`, the molecule was classed as inactive. Turning to `O=P(OC(CCl)CCl)(OC(CCl)CCl)OC(CCl)CCl`, the molecule was classed as inactive. Still for that read-out and setting: the same measure for `Nc1ccc(Nc2ccccc2)cc1`: “inactive”; for `CC(=O)c1ccc2c(c1)[C@H](NC(=O)c1ccc(F)cc1)[C@@H](O)C(C)(C)O2`: “inactive”. On the same count and under the same terms, as for `CC(C)CCO`, the entry is “inactive”. The same measure, in the same setting: the same measure for `O=C(O)c1cc(N=Nc2ccc(S(=O)(=O)Nc3ccccn3)cc2)ccc1O`: “inactive”; for `CN(C)c1ccc(N=NS(=O)(=O)O)cc1`: “inactive”; for `CCCCCCCCO`: “inactive”. With `Fc1ccccc1[C@@H](F)COC1CCC(Nc2ncnc3[nH]ncc23)CC1` (stereo not given in full), the molecule was classed as inactive. Still for that read-out and setting: as for `CCCCC(CC)COC(=O)c1ccc(C(=O)OCC(CC)CCCC)cc1` (stereo not given), the entry is “inactive”.

Regarding `CC(C)c1cccc(C(C)C)c1N1C(=O)c2ccc(O)cc2C1=O`, the AC50 was 79 µM (active).

With `Cn1c(=O)c2c(ncn2C)n(C)c1=O`, the outcome was inactive.

For the molecule `Cn1cnc([N+](=O)[O-])c1Sc1ncnc2nc[nH]c12`, the molecule was called inactive. Still for that read-out and setting: as for `CCOC(=O)c1ccc(C2CCC(NC[C@H](O)COc3ccc(O)c(NS(C)(=O)=O)c3)CC2)cc1` (stereo not given in full), the entry is “inactive”; as for `NC(=O)NO`, “inactive”. Turning to `CCOc1cccc(-n2cc(C(=O)N3CCN(c4cc(C(=O)O)c5ccccc5c4)CC3)nc2-c2ccc(C)cc2)c1`, the AC50 was 36.4 µM (active). As for `O=C(O)CC(O)C(=O)O` (stereo not given), the outcome was inactive. As for `CC[C@H](C)C(=O)O[C@H]1C[C@@H](C)C=C2C=C[C@H](C)[C@H](CC[C@@H]3C[C@@H](O)CC(=O)O3)[C@H]21`, the AC50 is 91.2 µM (active) and 33.6 µM (active); the result was inactive. Take `O=C(CCCCCCCCc1cccnc1)N1CCC(C=C(c2ccccc2)c2ccccc2)CC1`: the AC50 was 13.9 µM (active). Turning to `COc1cccc(-c2ccc(/C=C\CN3CCCCCC3)cc2Cl)c1`, the molecule was classed as inactive. Take `CCCCC(CC)COC(=O)CCCCCCCCC(=O)OCC(CC)CCCC` (stereo not given): the result was inactive. On the same count and under the same terms, the same measure for `CC(C)=CCC/C(C)=C/CO`: “inactive”; for `CC[C@H]1OC(=O)[C@H](C)[C@@H](O[C@H]2C[C@@](C)(OC)[C@@H](O)[C@H](C)O2)[C@H](C)[C@@H](O[C@@H]2O[C@H](C)C[C@H](N(C)C)[C@H]2O)[C@](C)(O)C[C@@H](C)C(=O)[C@H](C)[C@@H](O)[C@]1(C)O`: “inactive”; for `O=C1OC(=O)C2C3C=CC(C3)C12` (stereo not given): “inactive”. On to `CCOC(=O)CC(CC(=O)OCC)(OC(C)=O)C(=O)OCC`, for which the result was inactive. On the same count and under the same terms, the same measure for `O=c1n(CC2CO2)c(=O)n(CC2CO2)c(=O)n1CC1CO1` (stereo not given): “inactive”; for `C=CC(=C)CCC=C(C)C`: “inactive”; for `Cc1ccc(C)c(O)c1`: “inactive”.

`CC(C)(O)c1coc(S(=O)(=O)NC(=O)Nc2c3c(cc4c2CCC4)CCC3)c1`: the result was inactive. Still for that read-out and setting: the same measure for `COCCOc1cc2cc(C(=O)NC3CCN(C(C)C)CC3)n(CC(=O)Nc3ccc(Cl)cn3)c2cn1`: “inactive”. As for `CCc1cc(SCc2sc(-c3ccc(C(F)(F)F)cc3)nc2CN2CCN(c3ccc(OC)cc3)CC2)ccc1OCC(=O)O`, the AC50 was 9.98 µM (active). In the case of `Cc1ccc(O)cc1`, the call was inactive.

Turning to `CNS(=O)(=O)c1cc(C(=O)N2CCC(CCN3C4CCC3CC(n3c(C)nc5ccccc53)C4)(c3cccc(F)c3)CC2)c(Cl)cc1F` (stereo not given), the molecule was called inactive. For the molecule `Nc1cccc(N)c1`, the molecule was classed as inactive.

By AC50 is commonly meant the concentration giving half of the maximal activity seen.

The values above are taken from PubChem BioAssay (EPA / NIEHS).
